Pf apPOL block – Pf-apPOL inhibitors, biochemical, fluorescence; Plasmodium falciparum apicoplast DNA polymerase (apPOL); Recombinant Pf-apPOL, molecular beacon fluorescence, 1.5 h; inhibition, % at 10 µM; 210,000 tested, 0.25% active; AID 1794808, 2022
mHTT-CaM PPI inh – mutant huntingtin-calmodulin interaction inhibitors – biochemical, AlphaScreen, primary screen; P42858; AlphaScreen His-mHTT/GST-CaM binding, luminescence; inhibition, % at 15 µM; 190,000 tested, 3.6% active; AID 1671202, 2021
Target sequence (P42858 whole entry, looked up, change not shown): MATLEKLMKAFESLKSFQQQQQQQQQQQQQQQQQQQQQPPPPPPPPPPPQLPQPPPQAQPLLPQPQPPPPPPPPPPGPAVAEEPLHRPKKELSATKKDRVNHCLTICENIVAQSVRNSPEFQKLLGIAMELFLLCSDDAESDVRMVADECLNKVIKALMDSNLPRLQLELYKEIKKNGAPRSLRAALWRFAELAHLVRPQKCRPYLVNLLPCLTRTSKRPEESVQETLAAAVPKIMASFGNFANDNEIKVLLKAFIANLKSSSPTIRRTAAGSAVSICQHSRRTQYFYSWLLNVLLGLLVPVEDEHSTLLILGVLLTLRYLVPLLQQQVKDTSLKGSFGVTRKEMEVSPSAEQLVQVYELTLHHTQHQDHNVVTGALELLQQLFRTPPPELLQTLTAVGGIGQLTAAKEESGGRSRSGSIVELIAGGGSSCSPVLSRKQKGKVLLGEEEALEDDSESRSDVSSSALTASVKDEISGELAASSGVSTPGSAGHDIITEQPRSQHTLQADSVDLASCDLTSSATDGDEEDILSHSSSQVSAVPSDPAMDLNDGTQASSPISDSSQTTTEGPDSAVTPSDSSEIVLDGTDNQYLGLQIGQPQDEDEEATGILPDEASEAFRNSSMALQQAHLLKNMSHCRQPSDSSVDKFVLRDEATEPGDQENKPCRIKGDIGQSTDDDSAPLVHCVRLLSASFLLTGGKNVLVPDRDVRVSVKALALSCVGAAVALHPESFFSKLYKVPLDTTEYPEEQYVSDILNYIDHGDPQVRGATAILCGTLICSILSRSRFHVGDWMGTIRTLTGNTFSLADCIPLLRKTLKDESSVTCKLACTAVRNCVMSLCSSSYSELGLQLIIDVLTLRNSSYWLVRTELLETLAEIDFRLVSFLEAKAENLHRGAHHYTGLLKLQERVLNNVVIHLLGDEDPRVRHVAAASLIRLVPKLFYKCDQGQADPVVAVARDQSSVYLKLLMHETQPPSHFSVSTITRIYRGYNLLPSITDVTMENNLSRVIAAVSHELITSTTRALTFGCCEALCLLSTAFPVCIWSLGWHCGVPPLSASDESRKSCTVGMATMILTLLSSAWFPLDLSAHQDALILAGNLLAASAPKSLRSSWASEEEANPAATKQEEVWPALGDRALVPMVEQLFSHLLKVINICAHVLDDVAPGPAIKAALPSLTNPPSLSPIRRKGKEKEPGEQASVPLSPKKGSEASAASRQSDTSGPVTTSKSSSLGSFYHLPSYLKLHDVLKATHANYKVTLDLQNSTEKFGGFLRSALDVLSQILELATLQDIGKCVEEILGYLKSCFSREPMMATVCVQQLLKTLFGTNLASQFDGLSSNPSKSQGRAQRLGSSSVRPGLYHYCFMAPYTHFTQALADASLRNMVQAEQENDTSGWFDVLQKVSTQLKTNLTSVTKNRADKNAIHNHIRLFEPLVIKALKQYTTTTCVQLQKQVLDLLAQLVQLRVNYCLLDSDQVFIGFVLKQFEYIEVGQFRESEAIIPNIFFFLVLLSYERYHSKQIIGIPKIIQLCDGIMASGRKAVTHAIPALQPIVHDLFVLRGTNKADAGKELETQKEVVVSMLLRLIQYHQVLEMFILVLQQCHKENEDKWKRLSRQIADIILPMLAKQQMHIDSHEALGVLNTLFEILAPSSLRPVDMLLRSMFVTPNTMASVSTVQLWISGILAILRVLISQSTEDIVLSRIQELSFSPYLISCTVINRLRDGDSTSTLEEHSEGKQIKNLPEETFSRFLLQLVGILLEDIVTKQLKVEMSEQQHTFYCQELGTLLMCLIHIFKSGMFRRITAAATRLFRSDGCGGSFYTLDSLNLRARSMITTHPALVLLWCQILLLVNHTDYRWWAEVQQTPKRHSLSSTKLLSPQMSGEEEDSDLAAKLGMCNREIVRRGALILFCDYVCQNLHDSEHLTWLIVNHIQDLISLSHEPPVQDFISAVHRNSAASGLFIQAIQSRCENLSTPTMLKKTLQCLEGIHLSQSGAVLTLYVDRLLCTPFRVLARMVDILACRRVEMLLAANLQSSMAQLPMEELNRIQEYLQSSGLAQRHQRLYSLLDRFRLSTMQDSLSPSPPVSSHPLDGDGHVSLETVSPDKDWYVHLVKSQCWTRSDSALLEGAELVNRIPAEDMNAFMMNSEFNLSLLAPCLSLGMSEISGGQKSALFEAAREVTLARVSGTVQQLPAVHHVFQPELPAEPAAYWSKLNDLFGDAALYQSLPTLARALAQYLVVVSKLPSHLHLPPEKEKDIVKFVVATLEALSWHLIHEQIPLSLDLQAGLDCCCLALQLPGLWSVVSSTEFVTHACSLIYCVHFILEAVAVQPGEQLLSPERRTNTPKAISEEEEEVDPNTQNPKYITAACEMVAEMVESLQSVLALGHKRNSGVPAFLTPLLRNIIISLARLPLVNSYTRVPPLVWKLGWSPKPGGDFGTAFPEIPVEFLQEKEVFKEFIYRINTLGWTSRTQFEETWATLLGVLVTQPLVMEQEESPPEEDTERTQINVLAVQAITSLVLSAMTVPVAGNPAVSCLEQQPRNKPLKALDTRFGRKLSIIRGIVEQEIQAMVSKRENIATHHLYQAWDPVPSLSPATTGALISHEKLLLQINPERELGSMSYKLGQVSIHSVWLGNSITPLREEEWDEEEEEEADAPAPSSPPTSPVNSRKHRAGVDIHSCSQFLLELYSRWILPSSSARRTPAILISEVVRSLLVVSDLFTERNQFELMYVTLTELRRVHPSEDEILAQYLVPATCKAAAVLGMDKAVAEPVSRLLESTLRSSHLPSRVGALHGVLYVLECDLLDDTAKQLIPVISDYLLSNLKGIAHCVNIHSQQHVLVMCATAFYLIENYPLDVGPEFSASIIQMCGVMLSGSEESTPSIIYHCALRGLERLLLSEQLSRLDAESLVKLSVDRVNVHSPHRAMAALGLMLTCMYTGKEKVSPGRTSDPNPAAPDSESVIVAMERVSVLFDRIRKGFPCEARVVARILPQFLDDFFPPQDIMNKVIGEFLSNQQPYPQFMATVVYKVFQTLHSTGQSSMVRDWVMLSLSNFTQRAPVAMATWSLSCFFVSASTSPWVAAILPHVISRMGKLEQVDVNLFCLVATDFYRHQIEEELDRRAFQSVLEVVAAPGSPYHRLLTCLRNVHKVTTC
Large screens that a line does not name were inactive. This excerpt belongs to a sample that is enriched for hits. Cut-off read from the data, not from the text of the source: active = inhibition above about 50%; inactive = the rest.

CCC(=O)N1CCc2sc(S(=O)(=O)Nc3ccc(OC)c(Cl)c3)cc2C1	none
c1cc(-c2noc(-c3cccc4[nH]ccc34)n2)cc(-c2ccn[nH]2)c1	mHTT-CaM PPI inh 62
CCCC(=O)N1CCCC(c2ccnc(-c3ccc(F)cc3)n2)C1 (stereo unspecified)	none
COc1ccc(I)cc1S(=O)(=O)NCc1ccccc1	none
O=C(c1csc(Nc2ccccc2)n1)N1CCN(c2ccccc2F)CC1	mHTT-CaM PPI inh 80
O=C(CCC1CCCC1)N1CCN(S(=O)(=O)c2ccccc2[N+](=O)[O-])CC1	none
CCCCOC(=O)c1ccc(NC(=O)C2CC(=O)N(c3ccc(C)cc3)C2)cc1 (stereo unspecified)	none
COc1ccc(C2CC(=O)Nc3n[nH]c(-c4ccccc4)c32)c(OC)c1 (stereo unspecified)	mHTT-CaM PPI inh 80
CCc1ccccc1NC(=O)NC1(c2nc(-c3cnccn3)no2)CCCCC1	none
CCOc1nnc(-c2ccc(C)cc2)c2ccccc12	none
O=C(CN1C(=O)/C(=C/c2ccccc2)Sc2ccccc21)NCc1ccccn1	mHTT-CaM PPI inh 72
COC(=O)c1ccc(CON=C(N)c2c(-c3c(Cl)cccc3Cl)noc2C)o1	none (no result: mHTT-CaM PPI inh)
C=CCOc1ccc(/C=C2/SC(=Nc3ccccc3)NC2=O)cc1OC	none
O=S(=O)(Nc1ccc(Cl)c(Cl)c1)c1ccc(F)cc1	none
O=C(Cc1ccc(Cl)cc1)NCc1cccnc1	none
O=S(=O)(c1cccn2cnnc12)N(Cc1ccc(F)cc1)c1ccc(F)cc1	none
CCCn1ccc2oc(C)c(C(=O)N3CCN(c4ccccc4F)CC3)c2c1=O	none
Cc1ccc(C(=O)Nc2c3c(nn2-c2cccc(C)c2C)CSC3)cc1[N+](=O)[O-]	none
O=C1CCCC2=C1C(c1cccc([N+](=O)[O-])c1)Nc1ccc(C(=O)c3ccccc3)cc1N2 (stereo unspecified)	mHTT-CaM PPI inh 56
Cc1ccc(C2=NC3(CCN(CC(=O)NCc4ccc(Cl)cc4)CC3)NC2=O)cc1	none
CCOC(=O)N1CCC(NC(=O)c2ccnc(N3CCNC(c4ccccc4)C3)c2)CC1 (stereo unspecified)	none
O=C(Cc1ccccc1F)N1CCCC(OCc2nc(C3CC3)no2)C1 (stereo unspecified)	none
Cn1c(C2CCN(S(=O)(=O)c3cccnc3)C2)nc2cccnc21 (stereo unspecified)	none
Cc1cccc(NC(=O)CN2C(=O)N/C(=C\c3ccc(Br)s3)C2=O)c1	none
Cc1cccc(C(=O)Nc2c3c(nn2C(C)(C)C)CS(=O)(=O)C3)c1	none
CCc1cccc(C)c1NC(=O)Cn1cnc(-c2noc(-c3cccc(F)c3)n2)c1	none
CCCS(=O)(=O)N1CCc2c(c(-c3nc(Cc4ccccc4)no3)nn2C)C1	none
COc1ccccc1C1N(c2nccs2)C(=O)C2CCCN21 (stereo unspecified)	none
COc1ccc(C2CC(c3cc(F)ccc3O)=NN2)c(OC)c1 (stereo unspecified)	mHTT-CaM PPI inh 56
O=C(NC1CC1)c1ccc(OCC2CCCN(C(=O)c3ccco3)C2)cc1 (stereo unspecified)	none
Cc1cccc(S(=O)(=O)N2CC3CN(C(=O)NC4CCCC4)CC(C2)O3)c1	none
N#CC1=C(N)OC(C2CC2)=C(n2cnc([N+](=O)[O-])n2)C1c1ccccc1 (stereo unspecified)	none
COc1cc(OC)c2ccc(=O)oc2c1C(CC(=O)N1CCCC1)c1ccc2c(c1)OCO2 (stereo unspecified)	none
O=C(Cn1[nH]c2c(cnc3ccc(Cl)cc32)c1=O)Nc1cccc(Cl)c1	none
Cc1cc(C)nc(SC(NC(=O)c2ccccc2)C(=O)c2ccccc2)n1 (stereo unspecified)	mHTT-CaM PPI inh 94.0
Cc1cccn2c(=O)c3cc(C(=O)NCc4ccco4)c(=N)n(CCc4ccccc4)c3nc12	mHTT-CaM PPI inh 50.0
Cc1ccc(CNc2ccc3[nH]ncc3c2)cc1	mHTT-CaM PPI inh 82.4
O=C(c1n[nH]c2ccccc12)N1CCn2c(nnc2-c2ccccc2)C1	none
COc1ccc(-n2nc(C(=O)Nc3cc([N+](=O)[O-])ccc3OC)c3ccccc3c2=O)cc1	none
N#CSCC(=O)N1c2ccccc2Sc2ccc(C(F)(F)F)cc21	none
O=C(Nc1nc2c(Cl)cccc2s1)c1cc(=O)c2ccccc2o1	Pf apPOL block 50
Cc1c(Cl)c(C)c(C=O)c(O)c1Br	mHTT-CaM PPI inh 79
COc1ccc(CC(=O)Nc2nnc(C3CC(=O)N(c4ccc(OC)cc4)C3)o2)cc1 (stereo unspecified)	none
CC1=NN(c2nn[nH]n2)C(=O)/C1=C\c1cccs1	mHTT-CaM PPI inh 100 (no result: Pf apPOL block)
COc1cc2oc(-c3ccccc3)cc(=O)c2c(O)c1CN(C)C	mHTT-CaM PPI inh 100
CCc1ccc(C2CC(c3ccccc3Cl)Nc3nc(N)nn32)cc1 (stereo unspecified)	mHTT-CaM PPI inh 52
Cn1c(=NC(=O)c2cc3ccccc3oc2=O)sc2cc(S(C)(=O)=O)ccc21	none
O=C(NCCc1c[nH]c2ccc(OCc3ccccc3)cc12)c1ccc(Cl)cc1	mHTT-CaM PPI inh 73
Nc1nc(-c2cc3cc(Cl)cc(Cl)c3oc2=O)cs1	none
O=c1c(NCCN2CCCC2)nc2ccncc2n1Cc1ccccc1	none
CN(C)c1ccc(C=Nc2nc(-c3ccccc3)cs2)cc1	mHTT-CaM PPI inh 65.0
O=C(Nc1ccccc1)OCc1cc(-c2ccccc2)c(C(F)(F)F)s1	none (no result: mHTT-CaM PPI inh)
O=C(CSc1nc2c(c(=O)n1-c1ccc(Cl)cc1)SCC2)NC1CCCCC1	none
CCN1c2cc(C)ccc2-n2cccc2C12CCN(C(=O)NCc1cccc(OC)c1)CC2	none
O=C1CN(C(=O)CCC2CCCC2)C(c2ccc(F)cc2)c2cc(F)ccc2N1 (stereo unspecified)	none
Cc1cc2c(cc1C)N[C@]1(C[C@H]3CCCC(=O)N4CC[C@@H](C1)[C@@H]34)C(=NC(C)(C)CC(C)(C)C)N2	mHTT-CaM PPI inh 100
CC(=O)c1ccc(NC(=O)Nc2c[nH]c3ccccc23)cc1	none
COc1ccc(-c2nc(NCc3ccc(F)cc3)c3ccccc3n2)cc1OC	mHTT-CaM PPI inh 87
Cc1ccc(NC(=O)c2c(F)c(F)c(F)c(F)c2F)c([N+](=O)[O-])c1	none
COCCCNC(=O)C1CCN(Cc2cc3ccccc3n2Cc2ccccc2)CC1	mHTT-CaM PPI inh 93
CN(CCCNC(=O)C1CCN(c2ccncc2)CC1)c1ccccc1	none
COc1ccc(C(=O)Nc2cccc(-c3nc4ncccc4o3)c2)cc1OC	none
Cc1cccc(CC(=O)N2CCCC3(C2)Nc2cccnc2NC3=NC(C)(C)C)c1 (stereo unspecified)	none
N=C1NC(=O)/C(=C/c2ccccc2Br)S1	none
O=C(NC(=O)c1ccc(Cl)cc1)Nc1ccc(Br)cn1	none
COc1ccc(C2=N/C(=C\c3ccco3)C(=O)O2)cc1[N+](=O)[O-]	none
Cc1ccc(NC(=O)c2c[nH]c3ccccc3c2=O)c(C)c1	none
CCCC1c2cccn2CCN1C(=O)Nc1ccc(F)c(Cl)c1 (stereo unspecified)	mHTT-CaM PPI inh 83
CN(CCCNC(=O)C1CCN(c2ccc(N3CCCCC3)nn2)CC1)c1ccccc1	mHTT-CaM PPI inh 54.4
CSc1ccc(N2CC(c3nnc(NC(=O)c4c(F)cccc4F)o3)CC2=O)cc1 (stereo unspecified)	none
Cn1c(N2CCC(C(=O)N3CCN(c4ccccn4)CC3)CC2)cc(=O)n(C)c1=O	none
Cc1ccccc1CNc1ccc2cn[nH]c2c1	mHTT-CaM PPI inh 62.0
Cc1cccc(C2CC(C(=O)N3CCSCC3)CN(Cc3ccccc3)C2)c1 (stereo unspecified)	mHTT-CaM PPI inh 77
CCc1nc(-c2ccc(C(=O)N3CCc4ccccc4C3)cc2)cs1	mHTT-CaM PPI inh 59.9
CCCNC(=O)c1cc(-c2ccc(OC)cc2F)n(C)n1	none

Assay outcomes as filed in PubChem.
